Rows were chosen to be rich in hits. Some 3.9% of all compounds tested hit in one or more screens of this group.
BoNT-A LC inh2: BoNT/A light chain protease inhibitors, primary screen, biochemical, flow cytometry, MLPCN library; Botulinum neurotoxin type A light chain protease (Clostridium botulinum A str. ATCC 3502); AID 588499, 2011; inhibition, % at 10 µM; 0.17% of 360,000 active; multiplex microsphere protease substrate cleavage
BH1578 lux ind: inducers of Vibrio cholerae quorum light production without autoinducers, primary screen, BH1578 luxS cqsA deficient, single point; 0.16% of 350,000 active; V. cholerae BH1578 lux reporter, luminescence, 6 h; activation, % at 18.7 µM; in the data active = activation mostly above about 9.7%, no sharp cut-off; inconclusive = no clear call, values can overlap the other calls; inactive = mostly below about 3.7%
Anthrax LF inh2: Bacillus anthracis LF protease inhibitors, primary screen, biochemical, multiplex microsphere, MLPCN library | Lethal factor (Bacillus anthracis), P15917 | multiplex microsphere protease cleavage assay | inhibition, % at 10 µM | 0.12% of 360,000 active | AID 588501, 2011
Target sequence (P15917 whole entry, looked up): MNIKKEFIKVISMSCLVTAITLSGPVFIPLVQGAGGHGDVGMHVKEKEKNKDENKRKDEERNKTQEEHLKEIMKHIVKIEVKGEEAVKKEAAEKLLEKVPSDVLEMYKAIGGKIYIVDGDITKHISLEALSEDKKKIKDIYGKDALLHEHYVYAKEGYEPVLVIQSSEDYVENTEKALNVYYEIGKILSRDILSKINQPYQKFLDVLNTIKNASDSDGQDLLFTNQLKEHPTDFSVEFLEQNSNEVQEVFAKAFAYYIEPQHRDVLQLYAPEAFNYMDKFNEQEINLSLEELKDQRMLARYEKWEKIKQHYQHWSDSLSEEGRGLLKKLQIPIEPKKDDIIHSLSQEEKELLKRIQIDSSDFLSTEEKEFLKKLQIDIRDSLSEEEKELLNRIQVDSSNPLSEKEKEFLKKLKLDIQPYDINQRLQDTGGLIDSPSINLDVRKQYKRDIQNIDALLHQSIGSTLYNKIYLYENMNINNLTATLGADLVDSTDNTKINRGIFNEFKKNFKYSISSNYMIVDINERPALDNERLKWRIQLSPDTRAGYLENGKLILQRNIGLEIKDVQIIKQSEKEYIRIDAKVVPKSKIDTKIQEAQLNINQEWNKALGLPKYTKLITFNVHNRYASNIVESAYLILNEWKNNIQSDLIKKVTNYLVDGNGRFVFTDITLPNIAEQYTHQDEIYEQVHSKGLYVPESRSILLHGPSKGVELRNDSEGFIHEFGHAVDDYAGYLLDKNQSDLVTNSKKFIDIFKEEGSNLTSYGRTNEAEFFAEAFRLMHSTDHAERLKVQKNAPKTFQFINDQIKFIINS
Bead autofluor: compound fluorescence in toxin protease inhibitor counterscreen. fluorescence intensity (test concentration not listed). AID 624483. compound autofluorescence counterscreen, microsphere flow cytometry; hits give high values. 3.1% of 360,000 active; in the data active = fluorescence intensity above about 16000; inconclusive = no clear call, values can overlap the other calls
BoNT-F LC inh: BoNT/F light chain protease inhibitors, primary screen, biochemical, flow cytometry, MLPCN library; Botulinum neurotoxin type F light chain protease (Clostridium botulinum); Multiplex microsphere protease cleavage assay; inhibition, % at 10 µM; 0.22% of 360,000 active; AID 588497, 2011; in the data active = inhibition above about 35%, passing the limit was not always enough; inconclusive = no clear call, values can overlap the other calls
MazF activator: activators of E. coli MazEF toxin-antitoxin RNase, primary screen, biochemical, fluorescence, uHTS; FAM/BHQ RNA-DNA oligo cleavage fluorescence, 5 h; 0.32% of 350,000 active; AID 504720, 2011; Endoribonuclease toxin MazF (Escherichia coli (strain K12)), P0AE70; activation, % at 20 µM; in the data active = activation above about 50%
Hits are given with their value. Rule as the data show it, unless noted: active = inhibition above about 30%; inconclusive = no clear call, values can overlap the other calls; inactive = below that.

For COc1ccc(N2CCN(C(c3cc4cc(C)ccc4[nH]c3=O)c3nnnn3Cc3ccccc3)CC2)cc1 (stereo not given) the results were BoNT-A LC inh2 inactive, BH1578 lux ind inactive, Anthrax LF inh2 inactive, Bead autofluor 20480, BoNT-F LC inh inactive and MazF activator inactive.
Cc1cc(C)c(NC(=O)C(C)Sc2nc3ccc(N4C(=O)c5ccccc5C4=O)cc3s2)c(C)c1 (stereo not given) was read as BoNT-A LC inh2 inconclusive, BH1578 lux ind inactive, Anthrax LF inh2 inactive, Bead autofluor 16290, BoNT-F LC inh inactive and MazF activator inactive.
Screening CN(C)c1cccc2c1c(NC(=O)c1ccc(Cl)cc1)nn2C returned BoNT-A LC inh2 inactive, BH1578 lux ind inactive, Anthrax LF inh2 inactive, Bead autofluor inactive, BoNT-F LC inh inactive and MazF activator inactive.
Screening Cc1ccccc1Cc1c(C)nc2c(C(=O)NCc3ccc4c(c3)OCO4)cnn2c1C returned BoNT-A LC inh2 inactive, BH1578 lux ind inactive, Anthrax LF inh2 inactive, Bead autofluor 16548, BoNT-F LC inh inactive and MazF activator inactive.
CC(=O)Oc1ccc(-c2cccc(C(=O)NCC(=O)O)c2)cc1 was read as BoNT-A LC inh2 inactive, BH1578 lux ind inactive, Anthrax LF inh2 inactive, Bead autofluor 23862, BoNT-F LC inh inactive and MazF activator inactive.
For Cc1ccc(-n2c(SCC(=O)Nc3ccc(C(=O)O)cc3)nnc2-c2ccncc2)cc1 the results were BoNT-A LC inh2 inactive, BH1578 lux ind inactive, Anthrax LF inh2 inactive, Bead autofluor inactive, BoNT-F LC inh inactive and MazF activator inactive.
COc1ccc(C(=O)Nc2n[nH]c(-c3ccncc3)n2)cc1 was read as BoNT-A LC inh2 inactive, BH1578 lux ind inactive, Anthrax LF inh2 inactive, Bead autofluor 18001, BoNT-F LC inh inactive and MazF activator inactive.
Cn1c(=O)c2cc(S(=O)(=O)NCCC(=O)NCCc3ccc(Cl)cc3)ccc2n(C)c1=O was read as BoNT-A LC inh2 inactive, BH1578 lux ind inactive, Anthrax LF inh2 inactive, Bead autofluor 17176, BoNT-F LC inh inactive and MazF activator inactive.
For CC1CCN(S(=O)(=O)N2CCCC(C(=O)NCc3ccccc3Cl)C2)CC1 (stereo not given) the results were BoNT-A LC inh2 inactive, BH1578 lux ind inactive, Anthrax LF inh2 inactive, Bead autofluor inactive, BoNT-F LC inh inactive and MazF activator inactive.
For COc1ccc(OC)c(-c2c3cc(O)c(=O)cc-3oc3cc(O)c(O)cc23)c1 the results were BoNT-A LC inh2 inactive, BH1578 lux ind inactive, Anthrax LF inh2 inactive, Bead autofluor inactive, BoNT-F LC inh inactive and MazF activator active.
Screening CCCCN(C(=O)COc1ccc(C)cc1OC)c1c(N)n(CCC)c(=O)[nH]c1=O returned BoNT-A LC inh2 inactive, BH1578 lux ind inactive, Anthrax LF inh2 inactive, Bead autofluor inactive, BoNT-F LC inh inactive and MazF activator inactive.
`CCOC(=O)C1=C(COC(=O)CCOc2cc(C)ccc2C)NC(=O)NC1C` (stereo not given) gave BoNT-A LC inh2 inactive, BH1578 lux ind inactive, Anthrax LF inh2 inactive, Bead autofluor inactive, BoNT-F LC inh inactive and MazF activator inactive.
For COc1ccc2[nH]c(=O)c(CN(C)C(=O)c3ccncc3)cc2c1 the results were BoNT-A LC inh2 inactive, BH1578 lux ind inactive, Anthrax LF inh2 inactive, Bead autofluor 20262, BoNT-F LC inh inactive and MazF activator inactive.
`COc1cccc(NC(=O)C(C#N)Cc2ccncc2)c1` (stereo not given) gave BoNT-A LC inh2 inactive, BH1578 lux ind inactive, Anthrax LF inh2 inactive, Bead autofluor 19544, BoNT-F LC inh inactive and MazF activator inactive.
O=C1CN(S(=O)(=O)c2cc(Cl)ccc2Cl)CCN1 was read as BoNT-A LC inh2 inactive, BH1578 lux ind inactive, Anthrax LF inh2 inactive, Bead autofluor inactive, BoNT-F LC inh inactive and MazF activator inactive.
CCCNC(=O)CS(=O)Cc1nc(-c2ccccc2C)oc1C (stereo not given) was read as BoNT-A LC inh2 inactive, BH1578 lux ind inactive, Anthrax LF inh2 inactive, Bead autofluor inactive, BoNT-F LC inh inactive and MazF activator inactive.
`CC1(C)CC(NC(=O)c2ccc(F)cc2)CC(C)(C)N1` gave BoNT-A LC inh2 inactive, BH1578 lux ind inactive, Anthrax LF inh2 inactive, Bead autofluor inactive, BoNT-F LC inh inactive and MazF activator inactive.
COCCCn1c(SC(C)C(=O)NC2CC2)nc2ccccc2c1=O (stereo not given) was read as BoNT-A LC inh2 inactive, BH1578 lux ind inactive, Anthrax LF inh2 inactive, Bead autofluor inactive, BoNT-F LC inh inactive and MazF activator inactive.
Cc1nc2ccccc2c(=O)n1NC(=O)c1ccco1 was read as BoNT-A LC inh2 inactive, BH1578 lux ind inactive, Anthrax LF inh2 inactive, Bead autofluor inactive, BoNT-F LC inh inactive and MazF activator inactive.
Screening Cc1ccc(/C(N)=N/OC(=O)N2c3ccccc3Sc3ccccc32)cc1 returned BoNT-A LC inh2 inactive, BH1578 lux ind inactive, Anthrax LF inh2 inactive, Bead autofluor inactive, BoNT-F LC inh inactive and MazF activator inactive.
`CCN(CCCNC(=O)COc1cc(=O)n(C)c2ccccc12)c1cccc(C)c1` gave BoNT-A LC inh2 inactive, BH1578 lux ind inactive, Anthrax LF inh2 inactive, Bead autofluor 17522, BoNT-F LC inh inactive and MazF activator inactive.
For CCOc1oc(-c2ccc(OC)cc2)nc1C(F)(F)F the results were BoNT-A LC inh2 inactive, BH1578 lux ind inactive, Anthrax LF inh2 inactive, Bead autofluor 16401, BoNT-F LC inh inactive and MazF activator inactive.
Screening O=C(CCC1CCCC1)Nc1ccccc1-c1ccccc1 returned BoNT-A LC inh2 inactive, BH1578 lux ind inactive, Anthrax LF inh2 inactive, Bead autofluor inactive, BoNT-F LC inh inactive and MazF activator inactive.
`CC(=O)N(Cc1cc2cc(C)c(C)cc2n2nnnc12)CC1COCCO1` (stereo not given) gave BoNT-A LC inh2 inactive, BH1578 lux ind inactive, Anthrax LF inh2 inactive, Bead autofluor 22636, BoNT-F LC inh inactive and MazF activator inactive.
Screening O=C(NC1CCCCC1)n1c(=O)oc2ccc(Cl)cc21 returned BoNT-A LC inh2 inactive, BH1578 lux ind inactive, Anthrax LF inh2 inactive, Bead autofluor 23566, BoNT-F LC inh inactive and MazF activator inactive.
Screening Cc1nnc(N2CCCC(C(=O)NCc3ccc(OC(C)C)cc3)C2)c2nn(-c3ccccc3)c(C)c12 (stereo not given) returned BoNT-A LC inh2 inactive, BH1578 lux ind inactive, Anthrax LF inh2 inactive, Bead autofluor 24028, BoNT-F LC inh inactive and MazF activator 88.4.
Screening CN1CC(O)(C(O)C(O)C(O)CO)SC1=S (stereo not given) returned BoNT-A LC inh2 inactive, BH1578 lux ind inactive, Anthrax LF inh2 inactive, Bead autofluor inactive, BoNT-F LC inh inactive and MazF activator inactive.
Screening Cc1nc2ncnn2c(C)c1CCC(=O)Nc1csc(N)n1 returned BoNT-A LC inh2 inconclusive, BH1578 lux ind inactive, Anthrax LF inh2 inactive, Bead autofluor 18816, BoNT-F LC inh inactive and MazF activator inactive.

Compound activity from PubChem.
